From the supplement of paper PMC11732987, “Enantioselective OTUD7B fragment discovery through chemoproteomics screening and high-throughput optimisation” (Communications Chemistry, 2025)

Experiments:
Test in all cases: log2 ratio of Biotin-Ahx-Ub-VS probe labelling (fragment/DMSO); higher = less target engagement (more negative = stronger competition), active = hit call of the paper (q ≤ 0.05, log2 ratio ≤ -1)
Details in all cases: compound concentration: 200 uM; treatment time: 3 h
[1] = target: T1, OTUD6B (UniProt Q8N6M0)
T1 sequence (whole entry): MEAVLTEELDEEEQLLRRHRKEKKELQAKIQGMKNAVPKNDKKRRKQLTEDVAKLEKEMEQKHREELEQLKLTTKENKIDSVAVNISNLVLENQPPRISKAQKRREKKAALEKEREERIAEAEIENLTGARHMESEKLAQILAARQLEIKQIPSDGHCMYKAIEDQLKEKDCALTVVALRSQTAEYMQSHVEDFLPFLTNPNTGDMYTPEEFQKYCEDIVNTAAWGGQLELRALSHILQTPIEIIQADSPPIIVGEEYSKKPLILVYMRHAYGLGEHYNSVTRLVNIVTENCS
How it was run: (§1)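 HEK293T lysate, 495 µg per sample in Tris/CHAPS/IGEPAL buffer with protease inhibitors, was treated in triplicate with fragment at 200 µM or vehicle for 3 h and then with Biotin-Ahx-Ub-VS at 0.5 µM final for 1 h. Labelled DUBs were NeutrAvidin-enriched, digested with LysC and trypsin, and run by diaPASEF LC-MS/MS. Spectronaut label-free quantities were global-median-normalised, and values are average log2 fragment/vehicle ratios by unpaired t-test on proteins with ≥2 unique peptides.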

[2] = target: T2, OTUD7B (UniProt Q6GQQ9)
T2 sequence (whole entry): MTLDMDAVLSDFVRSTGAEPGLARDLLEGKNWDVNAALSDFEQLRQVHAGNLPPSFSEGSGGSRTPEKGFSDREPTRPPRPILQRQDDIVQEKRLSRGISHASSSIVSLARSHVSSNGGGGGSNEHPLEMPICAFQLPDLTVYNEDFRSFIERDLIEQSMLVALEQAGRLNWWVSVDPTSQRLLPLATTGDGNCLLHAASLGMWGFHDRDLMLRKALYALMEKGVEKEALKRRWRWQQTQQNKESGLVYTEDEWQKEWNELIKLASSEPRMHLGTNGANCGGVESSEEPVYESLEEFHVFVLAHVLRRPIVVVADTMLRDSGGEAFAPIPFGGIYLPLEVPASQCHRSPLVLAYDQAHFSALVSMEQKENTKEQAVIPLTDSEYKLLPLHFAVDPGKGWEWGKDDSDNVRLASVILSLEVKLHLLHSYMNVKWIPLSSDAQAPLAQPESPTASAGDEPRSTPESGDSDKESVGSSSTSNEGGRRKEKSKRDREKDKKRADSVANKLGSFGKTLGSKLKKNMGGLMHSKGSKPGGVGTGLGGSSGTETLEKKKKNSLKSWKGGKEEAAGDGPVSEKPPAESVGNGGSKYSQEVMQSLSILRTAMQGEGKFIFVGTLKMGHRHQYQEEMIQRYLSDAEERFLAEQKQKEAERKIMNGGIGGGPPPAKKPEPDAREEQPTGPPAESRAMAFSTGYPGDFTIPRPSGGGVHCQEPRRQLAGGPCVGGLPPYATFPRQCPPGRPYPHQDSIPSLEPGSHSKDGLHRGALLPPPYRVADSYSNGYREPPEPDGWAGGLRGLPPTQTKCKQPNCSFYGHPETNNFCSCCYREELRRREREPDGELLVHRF
How it was run: as §1

[3] = target: PRPF8 (UniProt Q6P2Q9)
How it was run: as §1

[4] = target: T3, PSMD7 (UniProt P51665)
T3 sequence (whole entry): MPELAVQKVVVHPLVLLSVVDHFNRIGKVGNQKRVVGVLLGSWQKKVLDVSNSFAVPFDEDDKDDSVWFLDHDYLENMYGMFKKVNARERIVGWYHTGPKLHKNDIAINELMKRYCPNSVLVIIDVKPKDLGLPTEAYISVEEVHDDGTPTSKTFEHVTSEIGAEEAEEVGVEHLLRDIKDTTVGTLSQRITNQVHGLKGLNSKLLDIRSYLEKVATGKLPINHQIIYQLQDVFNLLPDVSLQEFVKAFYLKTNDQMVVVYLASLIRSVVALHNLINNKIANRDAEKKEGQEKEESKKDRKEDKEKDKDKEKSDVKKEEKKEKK
How it was run: as §1

[5] = target: UCHL1 (UniProt P09936)
How it was run: as §1

[6] = target: T4, UCHL3 (UniProt P15374)
T4 sequence (whole entry): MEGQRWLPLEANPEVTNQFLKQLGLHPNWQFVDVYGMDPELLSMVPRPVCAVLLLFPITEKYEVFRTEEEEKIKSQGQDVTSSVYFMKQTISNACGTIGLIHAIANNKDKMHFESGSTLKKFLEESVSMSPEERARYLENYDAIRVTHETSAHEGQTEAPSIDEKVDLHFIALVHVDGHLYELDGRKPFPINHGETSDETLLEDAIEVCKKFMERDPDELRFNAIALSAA
How it was run: as §1

[7] = target: T5, UCHL5 (UniProt Q9Y5K5)
T5 sequence (whole entry): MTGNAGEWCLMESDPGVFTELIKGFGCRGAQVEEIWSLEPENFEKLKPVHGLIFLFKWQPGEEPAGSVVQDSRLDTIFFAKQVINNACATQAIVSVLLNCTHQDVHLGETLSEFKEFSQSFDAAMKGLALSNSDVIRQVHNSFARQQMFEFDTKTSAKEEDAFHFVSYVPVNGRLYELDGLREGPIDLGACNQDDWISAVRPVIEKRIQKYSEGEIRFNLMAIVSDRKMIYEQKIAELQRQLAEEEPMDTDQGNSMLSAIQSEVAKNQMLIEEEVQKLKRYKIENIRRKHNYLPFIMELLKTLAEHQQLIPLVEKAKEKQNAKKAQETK
How it was run: as §1

[8] = target: USP10 (UniProt Q14694)
How it was run: as §1

[9] = target: T6, USP15 (UniProt Q9Y4E8)
T6 sequence (whole entry): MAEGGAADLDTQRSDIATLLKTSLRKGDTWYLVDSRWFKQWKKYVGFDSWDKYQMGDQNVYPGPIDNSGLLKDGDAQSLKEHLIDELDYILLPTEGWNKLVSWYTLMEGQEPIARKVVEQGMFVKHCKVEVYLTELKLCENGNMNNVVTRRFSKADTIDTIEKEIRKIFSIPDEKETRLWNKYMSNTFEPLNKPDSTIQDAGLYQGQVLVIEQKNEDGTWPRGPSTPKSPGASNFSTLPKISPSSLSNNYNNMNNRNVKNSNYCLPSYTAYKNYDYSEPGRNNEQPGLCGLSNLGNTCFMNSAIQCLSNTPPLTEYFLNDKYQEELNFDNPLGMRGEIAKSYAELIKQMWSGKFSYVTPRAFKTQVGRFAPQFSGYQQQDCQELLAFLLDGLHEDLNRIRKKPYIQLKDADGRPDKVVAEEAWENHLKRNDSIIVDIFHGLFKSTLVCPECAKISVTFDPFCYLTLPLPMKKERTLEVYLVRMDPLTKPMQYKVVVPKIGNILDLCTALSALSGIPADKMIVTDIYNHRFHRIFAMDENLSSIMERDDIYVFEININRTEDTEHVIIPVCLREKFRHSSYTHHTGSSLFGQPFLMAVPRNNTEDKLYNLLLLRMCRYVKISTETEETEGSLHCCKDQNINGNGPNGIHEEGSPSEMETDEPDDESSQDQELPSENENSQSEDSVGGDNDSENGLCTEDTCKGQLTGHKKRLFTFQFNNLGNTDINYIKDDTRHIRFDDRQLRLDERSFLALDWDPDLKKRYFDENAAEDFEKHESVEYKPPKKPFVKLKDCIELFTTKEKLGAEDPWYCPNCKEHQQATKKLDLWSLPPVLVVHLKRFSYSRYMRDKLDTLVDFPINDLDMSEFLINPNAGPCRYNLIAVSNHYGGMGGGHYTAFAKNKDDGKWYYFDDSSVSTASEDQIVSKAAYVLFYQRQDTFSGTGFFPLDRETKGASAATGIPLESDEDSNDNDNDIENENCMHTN
How it was run: as §1

[10] = target: USP16 (UniProt Q9Y5T5)
How it was run: as §1

Measured: log2 ratio of Biotin-Ahx-Ub-VS probe labelling

Chain of USP16 (Q9Y5T5 whole entry, looked up): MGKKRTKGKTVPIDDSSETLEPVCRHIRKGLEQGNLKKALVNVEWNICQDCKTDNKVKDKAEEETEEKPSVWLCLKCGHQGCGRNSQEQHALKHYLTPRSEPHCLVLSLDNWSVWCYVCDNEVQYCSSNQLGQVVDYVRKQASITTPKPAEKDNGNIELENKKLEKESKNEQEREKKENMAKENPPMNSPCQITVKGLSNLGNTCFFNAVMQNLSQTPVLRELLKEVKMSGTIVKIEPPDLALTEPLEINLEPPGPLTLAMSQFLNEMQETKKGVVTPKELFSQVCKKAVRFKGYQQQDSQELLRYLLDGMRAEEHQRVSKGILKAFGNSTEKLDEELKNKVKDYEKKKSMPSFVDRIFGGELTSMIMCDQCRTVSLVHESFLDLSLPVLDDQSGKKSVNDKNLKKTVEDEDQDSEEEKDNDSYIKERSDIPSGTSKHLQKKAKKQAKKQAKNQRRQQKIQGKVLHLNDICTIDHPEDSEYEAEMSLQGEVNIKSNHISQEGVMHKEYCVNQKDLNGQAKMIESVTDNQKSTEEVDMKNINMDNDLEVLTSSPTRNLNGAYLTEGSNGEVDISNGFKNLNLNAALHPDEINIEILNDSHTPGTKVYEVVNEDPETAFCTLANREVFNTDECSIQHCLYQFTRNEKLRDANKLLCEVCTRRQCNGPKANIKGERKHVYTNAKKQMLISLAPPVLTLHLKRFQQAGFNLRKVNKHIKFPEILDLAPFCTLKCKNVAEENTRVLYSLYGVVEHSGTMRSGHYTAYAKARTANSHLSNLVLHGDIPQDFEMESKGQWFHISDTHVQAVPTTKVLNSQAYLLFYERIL
Chain of USP10 (Q14694 whole entry): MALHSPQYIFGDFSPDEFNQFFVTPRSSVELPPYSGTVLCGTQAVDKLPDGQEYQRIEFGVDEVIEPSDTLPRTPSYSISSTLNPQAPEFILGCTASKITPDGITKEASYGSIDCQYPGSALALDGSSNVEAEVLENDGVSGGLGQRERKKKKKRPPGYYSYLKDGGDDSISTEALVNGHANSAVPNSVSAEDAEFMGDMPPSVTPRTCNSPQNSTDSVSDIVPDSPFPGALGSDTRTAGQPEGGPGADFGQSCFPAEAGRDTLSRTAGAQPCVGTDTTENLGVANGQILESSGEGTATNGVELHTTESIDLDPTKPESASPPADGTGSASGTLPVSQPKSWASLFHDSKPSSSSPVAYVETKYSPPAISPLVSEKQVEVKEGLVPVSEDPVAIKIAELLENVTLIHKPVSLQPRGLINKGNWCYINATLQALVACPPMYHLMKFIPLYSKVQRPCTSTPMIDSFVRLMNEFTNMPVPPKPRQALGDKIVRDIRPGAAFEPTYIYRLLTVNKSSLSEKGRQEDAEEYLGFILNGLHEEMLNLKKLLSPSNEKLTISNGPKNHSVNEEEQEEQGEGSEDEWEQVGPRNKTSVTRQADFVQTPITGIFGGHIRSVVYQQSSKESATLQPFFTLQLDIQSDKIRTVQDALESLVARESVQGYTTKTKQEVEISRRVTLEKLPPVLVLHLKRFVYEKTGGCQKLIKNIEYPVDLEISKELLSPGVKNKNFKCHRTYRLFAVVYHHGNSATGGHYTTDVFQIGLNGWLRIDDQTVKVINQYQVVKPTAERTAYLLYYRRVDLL
Chain of UCHL1 (P09936 whole entry, looked up): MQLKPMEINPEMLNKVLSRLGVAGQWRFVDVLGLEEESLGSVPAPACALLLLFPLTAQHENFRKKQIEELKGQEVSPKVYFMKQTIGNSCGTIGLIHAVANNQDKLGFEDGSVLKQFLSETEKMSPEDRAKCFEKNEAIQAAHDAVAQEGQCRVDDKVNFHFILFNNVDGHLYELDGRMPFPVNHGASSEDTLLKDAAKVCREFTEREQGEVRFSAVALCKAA

Cc1ccc(CC(NC(=O)CCl)c2ccccn2)cc1.Cl (stereo not given)
inactive: [1] 0.0158 | [2] -0.295 | [3] 0.0556 | [4] -0.125 | [5] -0.621 | [6] 0.459 | [7] 0.179 | [8] -0.00276 | [9] 0.0178 | [10] 0.0921
